# RECQ1 inh = inhibitors of human RECQ1 DNA helicase. P46063. RECQ1 DNA unwinding, red fluorescence kinetic read. Potency, µM (highest dose often 57.3 µM), without a hit: at the highest dose activity, negative = inhibition, hits mostly inhibitors. actives 0.54% (n = 240,000). AID 2549;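 further: plate controls were vehicle for no effect and no enzyme for full effect; nearly all actives have a fitted effect of over 30% in size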
#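 50 nM RECQ1T1 preincubated 15 min with compound in Tris pH 8.0 buffer with MgCl2, DTT, Tween-20 and 2.5 ug/ml poly(dI-dC); started with 200 nM TAMRA/BHQ-2 forked duplex and 2 mM ATP. Unwinding read as fluorescence (525/598 nm), two reads 2 h apart.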
# JMJD2E inh = blocks human JMJD2E demethylase activity; B2RXH2; JMJD2E catalytic domain, FDH-coupled NADH fluorescence (FDH is formaldehyde dehydrogenase); actives 1.6% (n = 230,000); AID 2147; Potency, µM (series often up to 57.1 µM), without a hit: at the highest dose activity change, negative = inhibition, most hits filed as inhibitors; active means well fitted inhibition curve with a large enough effect, not every such curve was filed as active; inconclusive means small, poorly fitted or top-dose-only effect, or another doubt; inactive means no such curve, though single readings can be large or run the other way;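 further: 0% = wells with enzyme and -100% = buffer wells without enzyme; nearly all actives have a fitted effect of over 50% in size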
# Target sequence (B2RXH2 1-337 limits assumed): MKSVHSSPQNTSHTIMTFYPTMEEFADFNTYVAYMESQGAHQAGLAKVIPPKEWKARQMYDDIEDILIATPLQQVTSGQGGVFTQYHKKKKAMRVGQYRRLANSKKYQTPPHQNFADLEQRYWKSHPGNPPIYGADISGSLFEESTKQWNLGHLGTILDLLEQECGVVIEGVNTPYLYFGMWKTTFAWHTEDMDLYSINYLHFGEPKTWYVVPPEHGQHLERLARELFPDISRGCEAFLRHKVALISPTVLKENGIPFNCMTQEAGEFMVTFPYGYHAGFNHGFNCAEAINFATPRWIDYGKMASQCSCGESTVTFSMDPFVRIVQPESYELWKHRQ
# L3MBTL1 inh = blocks human L3MBTL1; Q9Y468; AlphaScreen L3MBTL1–H3K9me1 peptide binding; actives 0.66% (n = 230,000); Potency, µM (highest dose often 57.1 µM), without a hit: at the highest dose activity, negative = inhibition, usual class: inhibitors; further: nearly all actives have a fitted effect of over 60% in size
#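 L3MBTL1 (50 nM) pre-complexed 30 min with biotinylated H3(1-15)K9me1 peptide (75 nM), then compounds added for 30 min at room temperature; AlphaScreen streptavidin donor/nickel chelate acceptor beads (10 ug/mL final) read after 30 min dark incubation.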
# APEX1 inh = APE1 (human) endonuclease inhibition; recombinant APE1, TAMRA/BHQ-2 abasic DNA cleavage fluorescence; actives 0.35% (n = 350,000); Potency, µM (series often up to 65.8 µM), for inactives: at the top dose activity change, negative = inhibition, hits mostly inhibitors;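 further: plate controls were vehicle for no effect and reference inhibitor for full effect; nearly all actives have a fitted effect of over 55% in size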
# Target sequence (P27695 whole entry, looked up): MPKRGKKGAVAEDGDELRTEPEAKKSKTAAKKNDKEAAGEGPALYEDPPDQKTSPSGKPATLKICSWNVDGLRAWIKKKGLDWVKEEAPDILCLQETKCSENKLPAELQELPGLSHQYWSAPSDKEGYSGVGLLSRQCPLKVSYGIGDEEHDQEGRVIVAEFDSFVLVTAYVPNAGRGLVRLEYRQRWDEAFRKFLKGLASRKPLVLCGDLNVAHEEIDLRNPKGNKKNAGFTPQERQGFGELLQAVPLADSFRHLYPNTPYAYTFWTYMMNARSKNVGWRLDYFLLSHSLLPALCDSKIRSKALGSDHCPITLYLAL
#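 Quantitative HTS: incision of a TAMRA/BHQ-2 double-stranded substrate bearing a tetrahydrofuran abasic site by 0.75 nM APE1 raises fluorescence. Substrate 50 nM final, added after 15 min compound preincubation at room temperature; progress as third-minus-first kinetic read difference.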
# BLM inh = Bloom syndrome helicase (human) inhibition; P54132; Potency, µM (titrated, usually from 56.1 µM), inactives show at the top dose activity change, negative = inhibition, most hits filed as inhibitors; recombinant BLM DNA unwinding, fluorescence dequenching; actives 0.2% (n = 350,000);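 further: plate controls were vehicle for no effect and no enzyme for full effect; nearly all actives have a fitted effect of over 35% in size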
# Numbers without * were called inactive; i = inactive; ? = inconclusive; / = no result shown; ! = repeats disagree; [ ] = remark or other dose. The full list was thinned out, with hits kept by preference. Unless noted, the call rests on the fitted dose curve; in most records, active means well fitted curve in the direction sought with a large enough effect; inconclusive means small, poorly fitted or top-dose-only effect, or another doubt; inactive means no such curve, though single readings can be large; an effect the other way counts as inactive or inconclusive. Unless noted, on the % scale 0 is the no-effect control and ±100 the full control effect; potency means the concentration at half of the fitted maximal effect.
SMILES,RECQ1 inh,JMJD2E inh,L3MBTL1 inh,APEX1 inh,BLM inh
N[C@H](C(=O)N[C@@H]1C(=O)N2C(C(=O)O)=C(Cl)CS[C@@H]12)c1ccccc1,-0.2%[25.9 µM],14.1µM*!,/,-3.6%[21 µM],5.8%[21.4 µM]
COc1ccc(CNC(=O)c2cc(Nc3ccc(OC)cc3OC)nc3ccccc23)cc1,/,/,/,/,-9.6%
O=C(N/N=C/c1c[nH]c2ccccc12)c1cc(-c2ccc(-c3ccccc3)cc2)n[nH]1,-12.9%,?,-0.7%,8.7%,-5.3%
CC(=O)Nc1ccc(N(C(=O)CNC(=O)c2ccco2)C(C(=O)NC2CCCC2)c2ccco2)cc1 (centres undefined),/,/,/,5.8%,-0.4%
Cc1cc(C)cc(OCC(=O)Nc2nonc2-c2ccc(Br)cc2)c1,/,/,/,/,-6.0%
CCOc1ccc(C(CC(=O)O)NC(=O)c2sc3ccccc3c2Cl)cc1 (centres undefined),-5.3%,-4.4%,2.2%,-3.0%,-1.0%
COc1ccccc1N(C(=O)c1snc(C(N)=O)c1N)C(C(=O)NC1CCCC1)c1ccc(N(C)C)cc1 (centres undefined),/,/,/,-0.7%,-6.1%
O=c1c2ccc(Cl)cc2nc(-c2cccc(C(F)(F)F)c2)n1O,-12.1%,31.6µM*,-1.2%,14.1%,-4.4%
Nc1cc([N+](=O)[O-])ccc1C(=O)O,-12.1%,/,/,?,/
O=C(/C=C/c1ccc(O)c(O)c1)NC(=O)c1ccccc1O,-13.1%,14.1µM*,/,?,-3.9%
C=CCN1CCc2c(cc(O)c(O)c2Cl)C(c2ccccc2)C1 (centres undefined),-13.2%,12.6µM*,/,-3.8%,-4.8%
Cn1c(C(=O)O)c(CC(=O)N2CCC(Cc3ccccc3)CC2)c2ccccc21,0.6%,31.6µM*,-9.2%,-7.8%,0.1%
CCC(O)c1c(-c2ccccc2)nn(C)c1Cl (centres undefined),?,-2.1%,8.5%,-0.2%,1.3%
COc1ccc(C)cc1-n1c(SCC(=O)Nc2cc(C)on2)nc2ccccc2c1=O,-7.5%,5.7%,-5.9%,-3.4%,-8.7%
O=C(CNC(=O)c1ccc2c(c1)OCCO2)N/N=C/c1ccc(O)cc1O,-8.7%,12.6µM*,-3.7%,11.2%,-5.0%
O=C(CNC(=O)c1ccncc1)N/N=C/c1ccc(O)cc1O,-4.7%,20µM*,-28.7%,-3.0%,-8.4%
CCCN(CCC)CCNC(=O)CCC(=O)Nc1ccc2nc(N3CCN(C)CC3)cc(C)c2c1,1.5%,?,/,-2.4%,6.9%
COc1cc(O)c2c(=O)c(O)c(-c3ccc(O)c(O)c3)oc2c1,?,22.4µM*,/,?,-17.3%
NC(=O)c1oc2ccccc2c1NC(=O)c1ccc(F)cc1,-2.7%,-4.6%,10.5%,-1.9%,-1.2%
CC1=CCc2c(cc3oc(C)cc(=O)c3c2O)OC1,i,?,/,0.7%,0.7%
COc1ccc(C2CC(=O)c3c(O)cc(O)cc3O2)cc1O (centres undefined),-10.4%,10.0%,/,-2.2%,-0.1%
CN(CC(=O)Nc1ccc(F)c(F)c1F)C(=O)C1CC(=O)N(c2ccc3c(c2)OCCO3)C1 (centres undefined),/,/,4.0%,-11.8%,/
CC1=C(/C=C/C(C)=C\C=C\C(C)=C\C(=O)O)C(C)(C)CCC1,7.0%,11.5%,/,-2.3%,3.2%
N#Cc1ccccc1NC(=O)CSc1nnc(-c2ccccc2)n1-c1ccccc1,i,-0.2%,1.1%,-1.2%,-4.2%
COc1ccc2c(c1)c(=O)oc1cc(OCC(=O)NC3CC3)ccc12,i,?,8.0%[11.4 µM],?,-5.4%
SMILES,RECQ1 inh,JMJD2E inh,L3MBTL1 inh,APEX1 inh,BLM inh
CCc1cc(CNC(=O)c2ccc(OC3CCN(CCc4ccccc4)CC3)cc2)on1,/,/,/,11.9µM*,-5.9%
CC(=O)N(\C=C/C=C/C=C1\Sc2ccccc2C1=O)c1ccccc1,?,14.1µM*,/,?,?
O=S(=O)(c1ccc2c(c1)OCCO2)N1CCC(c2nc3ccc(Cl)cc3[nH]2)CC1,7.9%,5.2%,/,-2.7%,-7.6%
CNC(=O)NC(=O)COC(=O)c1ccc(-n2c(C)ccc2C)cc1,-1.1%,12.6µM*,?,14.1%,2.5%
COc1cc(-c2oc3cc(O)cc(O)c3c(=O)c2O[C@@H]2O[C@H](CO)[C@@H](O)[C@H](O)[C@H]2O)cc(OC)c1O,11.0%,/,/,15.5%,4.6%
O=C(O)c1ccccc1-c1c2cc(Br)c(=O)c(Br)c-2oc2c(Br)c(O)c(Br)cc12,31.6µM*,/,/,?,28.2µM*
CC/C(=C/c1sc2ccc(C)cc2[n+]1CCO)SC,-11.2%,?,-0.2%,16.1%,-5.9%
COc1c(O)cc2c(c1O)[C@@H]1O[C@H](CO)[C@@H](O)[C@H](O)[C@H]1OC2=O,/,/,/,8.0%,-1.9%
COc1ccccc1Nc1nnc(SCC2CCCCO2)s1 (centres undefined),-16.0%,-29.5%,?,?,0.4%
COc1cc(/C=N/NC(N)=O)ccc1OCC(=O)Nc1ccc(C)c(C)c1,-2.9%,-3.8%,-2.6%,4.9%,10µM*
Cc1c(C(=O)Nc2nc3ccccc3[nH]2)oc2ccccc12,-7.1%,3.16µM*,2.4%,11.0%,6.2%
O=c1cc2oc3cc(O)c(O)cc3c(-c3ccccc3O)c-2cc1O,3.55µM*,14.1µM*,0.794µM*,0.891µM*,6.31µM*
C/C(=N\NC(=O)C12CCC(C)(C(=O)O1)C2(C)C)c1ccccc1O (centres undefined),-1.4%,8.91µM*,2.6%,32.4%,3.1%
Cc1ccc(S(=O)(=O)NCC(=O)N/N=C/c2ccccc2O)cc1,-8.7%,25.1µM*,-4.4%,-3.0%,-2.0%
Cc1ccc(NC2=C(Cl)C(=O)OC2OC(=O)c2ccco2)cc1C (centres undefined),-0.8%,-7.0%,-4.8%,1.8%,-0.1%
CC1(C)S[C@@H]2[C@H](NC(=O)[C@H](N)c3ccccc3)C(=O)N2[C@H]1C(=O)O,20µM*!,?,-9.0%,10µM*!,?
Cc1cc(C(=O)NNC(=S)Nc2ccccc2)nn1C,i,8.91µM*,-1.7%,-0.8%,0.2%
CC1=CC(C)(C)Nc2cc(C)c(C)cc21,1.4%,11.2µM*,-16.4%,-4.9%,1.7%
CN(CC(=O)Nc1cccc(F)c1)C(=O)c1ccc(N2C(=O)c3ccccc3C2=O)cc1,/,/,-3.9%,56.8%,/
O=C(O)c1cccc(N2C(=O)c3cc([N+](=O)[O-])cc4cc([N+](=O)[O-])cc(c34)C2=O)c1,/,/,31.6µM*,-44.9%,-13.0%
Cc1cc(C(=O)O)ccc1[C@H](N)C(=O)O,2.7%,-2.0%,/,39.8µM*!,-1.9%
Cc1ccc(C(=O)CC(=O)c2ccc(C(C)(C)C)cc2)cc1,i,-16.1%,22.4%,1.7%,-2.9%
CC/C(=N\NC(=O)C(N)=O)c1ccccc1O,-14.6%,8.91µM*,0.6%,-4.6%,4.1%
CC(C)CN1CCN(CCCc2ccccc2)C(CCO)C1 (centres undefined),/,/,1.5%,23.3%,2.8%
O=C(CCCn1c(SCC(=O)NC2CCCCC2)nc2ccccc2c1=O)NCC1CCCO1 (centres undefined),-3.6%,3.5%,-3.0%,2.9%,0.4%
Cc1ccc2[nH]c(=S)cc(C)c2c1,-2.7%,7.08µM*,-9.0%,-3.9%,0.4%
Oc1ccccc1/C=N/Nc1nc2ccccc2o1,?,28.2µM*,-10.8%,16.9%,-6.5%
Cc1ccc(/C=C/C(=O)c2ccccc(=O)c2O)cc1C,-14.5%,28.2µM*,-14.0%,?,-9.9%

# Bioassay records: PubChem BioAssay, National Center for Advancing Translational Sciences (NCATS)
